Entries with a potency or affinity are not part of this list.
Columns and labels:
[1] = test system: Klebsiella pneumoniae; details: Concentration 32 ug.mL-1;; ASSAY_TEST Inhibition of Bacterial Growth; detection method Absorption (OD600); MEDIA CAMHB; plate type 384well; NBS; CORNING #3640; time 18 hr
[2] = test system: Candida albicans; details: Concentration 32 ug.mL-1; ASSAY_TEST Inhibition of Fungal Growth; detection method Absorption (OD530)
[3] = test system: Cryptococcus neoformans; details: Concentration 32 ug.mL-1; ASSAY_TEST Inhibition of Fungal Growth; detection method Resazurin; Absorption (OD600-OD570); plate type 384well; NBS; CORNING #3640

| SMILES | Inhibition [1] | Inhibition [2] | Inhibition [3] |
| --- | --- | --- | --- |
| COc1ccccc1Cn1c(=O)c2sccc2n2c(=O)n(Cc3cccc(Br)c3)nc12 | 0.7% | -0.62% | -14.71% |
| COc1ccc2[nH]cc(C(=O)CSc3nnc4c(=O)n(-c5ccc(F)cc5)ccn34)c2c1 | 12.89% | 3.24% | -7.69% |
| Cc1ccc(NC(=O)Cn2nc3c(SCc4ccccc4)nccn3c2=O)cc1C | 8.81% | 15.8% | -18.48% |
| COc1ccc(-c2cc3c4nnc(CCC(=O)NCc5ccc6c(c5)OCO6)n4ccn3n2)cc1 | 9.82% | 3.53% | -3.36% |
| CC(C)c1nnc2c(=O)n(CC(=O)Nc3cccc(F)c3)c3ccccc3n12 | 24.07% | 3.13% | -19.58% |
| CCC(Sc1nnc2c(=O)n(-c3cccc(OC)c3)ccn12)C(=O)Nc1cc(F)ccc1F (centres undefined) | 2.62% | 1.66% | -8.66% |
| COc1ccc(CNC(=O)Cn2nc3c(Oc4ccccc4C)nccn3c2=O)cc1 | 7.26% | -2.47% | -8.82% |
| O=C(Cn1nc2c(Sc3cccc(F)c3)nccn2c1=O)Nc1ccc(Br)cc1 | 4.85% | 1.59% | -3.57% |
| Cc1ccc(NC(=O)Cn2nc3c(N4CCOCC4)nc4ccccc4n3c2=O)cc1C | 11.25% | -0.6% | -25.03% |
| Cc1nnc2c(=O)n(CC(=O)Nc3cccc(Cl)c3)c3ccccc3n12 | 15.43% | -0.29% | -13.95% |
| CCOc1ccc(-n2ccn3c(SCC(=O)Nc4ccc(C)cc4)nnc3c2=O)cc1 | 16.35% | 4.07% | -19.05% |
| Cc1ccc(NC(=O)Cn2nc3c(N4CCOCC4)nccn3c2=O)cc1F | 7.04% | 3.27% | -4.33% |
| Cc1cccc(CN(c2cc(C)cc(C)c2)S(=O)(=O)c2cccn3c(C)nnc23)c1 | 4.64% | 1.12% | -10.57% |
| COc1ccc(-c2cc3c4nn(CC(=O)Nc5ccc(C)c(F)c5)c(=O)n4ccn3n2)cc1 | 3.92% | 28.75% | -7.43% |
| CCCc1nnc2c(=O)n(CC(=O)Nc3cccc(Br)c3)c3ccccc3n12 | 0.59% | 0.12% | -38.92% |
| CCCc1nnc2c(=O)n(CC(=O)Nc3ccc(Br)cc3)c3ccccc3n12 | 14.09% | 0.11% | -25.88% |
| CCC(C)NC(=O)c1ccc2c(=O)n(CCC(C)C)c3nn(CC#N)c(=O)n3c2c1 (centres undefined) | 14.77% | 0.65% | -22.02% |
| Cc1cccc(C)c1NC(=O)Cn1nc2c3c4c(sc3ncn2c1=O)CCCC4 | 12.26% | 11.56% | -19.68% |
| CCOc1ccc(-n2ccn3c(SCC(=O)Nc4ccccc4C(F)(F)F)nnc3c2=O)cc1 | 17.14% | 2.4% | -14.22% |
| CCOc1ccc(C(=O)CSc2nnc3c(=O)n(-c4ccc(OCC)cc4)ccn23)cc1 | 14.22% | 5.82% | -6.09% |
| Cc1ccc(N(Cc2ccc(F)cc2)S(=O)(=O)c2ccc3nnc(C)n3c2)cc1 | 5.71% | 1.54% | -13.44% |
| O=C(Cn1nc2c(SC3CCCCC3)nccn2c1=O)NCc1ccc(F)cc1 | 9.17% | 0.24% | -16.51% |
| CCOc1ccc(NC(=O)Cn2nc3c(Sc4ccccc4)nccn3c2=O)cc1 | 8.21% | 7.49% | -21.93% |
| Cc1ccc(NC(=O)Cn2nc3ccc(SC(C)C)nn3c2=O)cc1F | 6.4% | 5.51% | -6.87% |
| CC(C)(C)OC(=O)CN(c1ccc2c(c1)OCCO2)S(=O)(=O)c1ccc2nncn2c1 | 11.52% | 1.39% | -8.21% |
| O=C(CSc1nnc2c(=O)n(-c3ccccc3)ccn12)Nc1ccc(Br)cc1F | 1.03% | 2.95% | -12.46% |
| CCc1ccc(NC(=O)Cn2nc3c4cc(-c5ccc(Cl)cc5)nn4ccn3c2=O)cc1 | 19.83% | 3.83% | -20.86% |
| Cc1nc(-c2ccccn2)cc2nn(CC(=O)Nc3ccccc3C(F)(F)F)c(=O)n12 | 3.31% | 0.65% | -8.99% |

Reference: ChEMBL document CHEMBL4513146, “CO-ADD screening of Karazin Kharkiv National University (Ukraine) compounds”
